# Screens (PubChem BioAssay)
# Pf growth 48h: Primary qHTS for delayed death inhibitors of the malarial parasite plastid, 48 hour incubation; P. falciparum luciferase growth in erythrocytes, 48 h; Potency, µM (highest dose often 28.7 µM), inactives show top-dose activity change, negative = inhibition, actives largely listed as inhibitors; actives 5.9% (n = 310,000); note: potency is the fitted concentration of half-maximal effect; % is set by controls: 0 for no effect and ±100 for the full control effect
#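 Compounds are pin-transferred into medium, infected erythrocytes (2% hematocrit, 0.1% parasitemia final) are added, and plates sit one parasite generation at 37 C in 5% CO2. Detection reagent is then added and luminescence measured.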
# Shiga inhibitor: A qHTS for Small Molecule Inhibitors of Shiga Toxin. Vero cells, Shiga toxin protein synthesis inhibition reporter. inhibition, % at 38.7 µM. actives 9.2% (n = 290,000); in the data active = inhibition mostly above about 28%, no sharp cut-off; inactive = mostly below about 43%; note: 0% is about no effect
# CHX counter: Cycloheximide Counterscreen for Small Molecule Inhibitors of Shiga Toxin | cell reporter, cycloheximide protein synthesis inhibition counterscreen | max response, % | actives 12% (n = 300,000) | AID 2314, 2010; in the data active = max response mostly above about 13%, no sharp cut-off; inactive = mostly below about 14%; note: read at 38.3 µM for the half of the compounds with a filed dose; 0% is about no effect
# Pf growth 96h: Primary qHTS for delayed death inhibitors of the malarial parasite plastid, 96 hour incubation. P. falciparum luciferase reporter growth, 96 h. Potency, µM (highest dose often 28.7 µM), for the others: at the highest dose activity change, negative = inhibition, hits mostly inhibitors. actives 6.9% (n = 320,000). AID 504834, 2011; note: potency is the fitted concentration of half-maximal effect; % is set by controls: 0 for no effect and ±100 for the full control effect
#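 Luminescence readout: decreased luciferase signal marks inhibited growth of reporter-expressing P. falciparum in infected red cells (2% hematocrit, 0.05% parasitemia final), exposed to compound two generations (96 h, 37 C, 5% CO2).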
# Numbers without * were called inactive; ? = inconclusive; / = no result given. In the library only some 21% were active in any assay of this set; here they are far more common. Unless noted, calls come from the whole dose curve; as a rule, active = well fitted inhibition curve with a large enough effect; inconclusive = small, poorly fitted or top-dose-only effect, or another doubt; inactive = no such curve, though single readings can be large or run the other way.
SMILES,Pf growth 48h,Shiga inhibitor,CHX counter,Pf growth 96h
CCOC(=O)c1cc(-c2ccncc2)nc2c1c(C)nn2C,/,16,7,3.3µM*
O=C(CN1CCOCC1)N/N=C/c1ccc(-c2cccc(Cl)c2Cl)o1,?,7,-2,?
COc1ccccc1N1CCN(C(=O)c2cc3c(s2)-c2ccccc2OC3)CC1,21%,-3,-5,5%
Cc1ccc2c(c1)N(CC(=O)NC1CCCC1)C(=O)c1cccnc1O2,-3%,8,1,48%
Cc1cc(C)c(O)c(N)c1,?,-4,-2,2.3µM*
O=C(Nc1ccc(Cl)cn1)c1cc2c(s1)-c1ccccc1OC2,32%,34,16*,76%
COc1ccc(-n2ccnc2SCC(=O)Nc2ccc(OC)cc2OC)cc1,4%,-16,-5,33%
CCOC(=O)c1ccc(Nc2nnc(C(C)(C)C)c(=O)[nH]2)cc1,5.2µM*,-7,14,?
O=C(NCCc1ccccc1)C1CC(=O)N(C2CCCCC2)C1 (stereo not drawn),11%,-4,-3,5.9µM*
COc1ccc(OC)c(CCNC(=O)C(C)n2nc(C)c3c(C)n(-c4ccc(C)cc4)nc3c2=O)c1 (stereo not drawn),?,-4,7,?
O=C(COC(=O)c1cc[n+]([O-])cc1)Nc1cccc(Cl)c1Cl,12µM*,33,7,17%
CCCOc1ccccc1C(=O)N1CCNC(=O)C1CC(=O)OC(C)C (stereo not drawn),19%,-16,-2,-16%
Cc1nn(C)cc1/C=N/NC(=O)Cn1nnc(N)n1,13%,19,1,18%
Cc1ccc(CNC(=O)Cn2cnc(S(=O)(=O)N3CCC(C)CC3)c2)o1,-2%,-9,19,-10%
O=S(=O)(c1ccc(Cl)cc1)N1CCN(c2nc(-c3cccs3)nc3ccccc23)CC1,3.7µM*,14,-3,1.5µM*
O=C(NC(=O)c1ccccc1F)OCc1ccc(Cl)cc1Cl,23%,69*,26*,-16%
Cc1cc(C)n2nc(C(=O)N3CCN(c4ccc([N+](=O)[O-])cc4)CC3)nc2n1,?,15,-3,5.9µM*
O=C(CNCc1ccc(Cl)cc1)Nc1ccc(C(=O)N2CCCCCC2)cc1,-7%,-6,-6,-12%
O=C(Nc1cc2c3c(c1)CC(=O)N3CCC2)c1ccccc1Br,-11%,/,/,49%
C=CCc1cc(OC)ccc1OCCN1CC(C)OC(C)C1 (stereo not drawn),-4%,/,-1,57%
CNc1nc(-c2ccccc2)[n+](-c2ccc(C)cc2)s1,28%,135*,30*,73%
CCN(CC)c1ccc2ccc(=O)oc2c1,-34%,16,12,9.3µM*
c1ccc2c(N3CCOCC3)nc(-c3ccncc3)nc2c1,9.3µM*,-7,-2,-14%
Cn1c(=O)c2c(nc(N/N=C/c3cccs3)n2C)n(C)c1=O,?,17,12,?
COc1ccccc1C(=O)Nc1cccc(NC(C)=O)c1,10%,22,7,0%
SMILES,Pf growth 48h,Shiga inhibitor,CHX counter,Pf growth 96h
O=C(C1CCCO1)N1CCN(C(=S)Nc2ccccc2Cl)CC1 (stereo not drawn),9%,-12,-1,-1%
CC1CCCN(S(=O)(=O)c2ccc(C(=O)Nc3ccccc3-c3nc4ccccc4[nH]3)cc2)C1 (stereo not drawn),1.5µM*,-9,-9,?
O=C(CN(C(=O)C1CSC(=O)C1)c1ccc(F)cc1)NCc1ccc2c(c1)OCO2 (stereo not drawn),-3%,-13,-4,?
CCOC(=O)c1c(NC(=O)CSc2nc3ccc(OC)cc3[nH]2)sc2c1CC(C)(C)NC2(C)C,?,/,/,5.9µM*
COC(=O)CSc1nnc(C)n1-c1ccc(C)cc1,/,-1,-2,25%
COc1ccc(NC(=O)C(=O)N2N=C(C(C)C)CC2(O)C(F)(F)F)cc1 (stereo not drawn),10%,-11,-4,?
O=C(CCNC(=O)c1ccc(Br)cc1)NCc1ccncc1,-14%,/,/,5%
O=C(NCCC1=CCCCC1)c1cc(COc2ccc(F)cc2Cl)on1,4%,15,-2,?
CC(C(N)=O)N1CC(c2ccccc2)CC1=O (stereo not drawn),9%,-23,1,3%
CC(C)(C)C(=O)N/C(N)=N/c1nc2ccccc2o1,264%,71*,50*,400%
CC(=O)NC(Cc1cccc(C)c1)C(=O)NC1CCN(S(=O)(=O)c2ccccc2)CC1 (stereo not drawn),1%,-3,-2,-14%
Cc1ccc(NC(=O)Cn2nnc3ccccc3c2=O)cc1C,0%,33,13,-1%
CCCOc1nc(SCCC)nc2c1cnn2-c1ccccc1,?,10,3,?
Cc1nn(C(=O)N(C)C)c(C)c1CN1C(=O)c2ccccc2C1=O,13%,-1,-1,?
N#C/C(=C\c1c(F)cccc1Cl)C(=O)NC1CC1,-16%,-12,10,13µM*
COC(=O)[C@H]1C[C@@H]1[C@H](NC(=O)c1ccccc1)c1ccccc1,34%,-8,-3,?
O=C(N/N=C/C=C/c1ccccc1)c1n[nH]c2c1CCC2,/,21,15*,-18%
Cc1nn(Cc2ccc(F)cc2)c(Cl)c1/C=N/NC(=O)c1cccnc1,2%,22,5,3%
O=C(COC(=O)CCSc1ccc(Cl)cc1)NCc1ccccc1Cl,-8%,12,-1,23%
O=C(CCS(=O)(=O)c1ccccc1)N1CCN(c2ccccc2)CC1,146%,84*,40*,?
CCOC(=O)C1(Cc2cccc(Cl)c2)CCCN(C(=O)CCSC)C1 (stereo not drawn),-10%,29,22*,378%
COc1ccc(/C=N/Nc2nc3ccccc3[nH]2)c(OC)c1OC,?,141*,41*,4.1µM*
CCn1c(=O)cc(SCC(=O)Nc2ccc(C)cn2)c2ccccc21,7%,11,14,?
Cn1c(=O)c([N+](=O)[O-])c(N2CCN(Cc3ccc4c(c3)OCO4)CC2)c2ccccc21,12µM*,12,8,12µM*
COc1ccccc1-c1cc(C(=O)N/N=C/c2ccc(C)s2)c2ccccc2n1,/,8,0,1.5µM*
SMILES,Pf growth 48h,Shiga inhibitor,CHX counter,Pf growth 96h
Cc1cccc2sc(N(CCN(C)C)C(=O)C3CCN(S(=O)(=O)c4cccs4)CC3)nc12,12µM*,/,/,?
COc1ccccc1/C=C/C=N/NC(=O)Cc1cccn1C,21%,26,-2,-4%
COc1ccc(C2CC(c3cccs3)=NN2C(=O)CSC2=NN3CCCC(=O)N=C3S2)cc1 (stereo not drawn),10µM*,-8,-2,2.6µM*
C/C(N)=C(/C#N)C(=O)CSc1cc(C)c2ccccc2n1,-9%,8,10,32%
CCn1cc(Br)c(-c2nc3ccccc3c(=O)n2N)n1,50%,75*,27*,25%
CCc1ccccc1NS(=O)(=O)c1ccc2[nH]cc(C(=O)NC3CCCC3)c(=O)c2c1,13µM*,-13,-3,-2%
COc1ccc2oc(C(=O)NCC3CCCO3)c(C)c2c1 (stereo not drawn),211%,98*,65*,43%
C=CCNc1cc(C(F)(F)F)nc(-c2ccccn2)n1,6.6µM*,-5,4,4.1µM*
COc1cc(NC(=O)c2cc(-c3ccc(C)cc3)on2)cc(OC)c1OC,0%,/,11*,-8%
